In the experiment the test system is HL-1. Nature of the experiment: relative cell viability (CellTiter-Glo) vs DMSO control (% of DMSO control); higher = more viable cells. The method in brief: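 Plating of HL-1 mouse atrial cardiomyocytes at 1000 cells per well in 384-well plates was done together with compounds at 40, 200, 1000 or 5000 nM in 0.01% DMSO. A day later the cells faced 48 h of 1% O2 and then 24 h of reoxygenation, or matching normoxia. Viability was measured via CellTiter-Glo luminescence and set relative to vehicle-treated control cells.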

The mark [1] stands for this setting: oxygen condition: hypoxia 48 h (1% O2) + reoxygenation 24 h, 40 nM.
Setting [2] is: oxygen condition: hypoxia 48 h (1% O2) + reoxygenation 24 h, 200 nM.
Where [3] appears, read: oxygen condition: hypoxia 48 h (1% O2) + reoxygenation 24 h, 1000 nM.
The mark [4] stands for this setting: oxygen condition: hypoxia 48 h (1% O2) + reoxygenation 24 h, 5000 nM.
Where [5] appears, read: oxygen condition: normoxia 72 h, 40 nM.
[6] abbreviates: oxygen condition: normoxia 72 h, 200 nM.
The mark [7] stands for this setting: oxygen condition: normoxia 72 h, 1000 nM.
Setting [8] is: oxygen condition: normoxia 72 h, 5000 nM.

The results in this text go back to the supplement of paper PMC8371130.

Where a name gives a salt, the structure may show the parent alone.

For the compound `CN(C(=O)CN(CCO)CC(=O)N(C)C(C)(C)Cc1ccccc1)C(C)(C)Cc1ccccc1` [Oxethazaine], the relative cell viability is, setting by setting: under setting [1], 102; under setting [2], 103; under setting [3], 106; under setting [4], 115; under setting [5], 99.2; under setting [6], 103. The relative cell viability by setting is: under setting [7], 97.9; under setting [8], 128.
Regarding `CCOc1ccc2nc(S(N)(=O)=O)sc2c1` [Ethoxzolamide], the relative cell viability reads like this: under setting [1], 100; under setting [2], 101; under setting [3], 96.7; under setting [4], 105; under setting [5], 102; under setting [6], 98.8. In addition, the relative cell viability runs as follows: under setting [7], 102; under setting [8], 108.
As for `NCCC(O)(P(=O)(O)O)P(=O)(O)O` [Pamidronate Disodium], the relative cell viability under setting [1] was 98.6; the relative cell viability under setting [2] was 106; the relative cell viability under setting [3] turned out to be 107; the relative cell viability under setting [4] stood at 76.5; the relative cell viability under setting [5] was determined as 107; the relative cell viability under setting [6] came out at 99.9. The relative cell viability by setting is: under setting [7], 108; under setting [8], 105.
Turning to `O=C1c2ccccc2C(=O)C1c1ccccc1` [Phenindione], the relative cell viability is 97 under setting [1]; 105 under setting [2]; 95.1 under setting [3]; 113 under setting [4]; 108 under setting [5]; 107 under setting [6]. Moreover, the relative cell viability stood at 102 under setting [7] and 108 under setting [8].
As for `CCC(=O)NCC[C@@H]1CCc2ccc3c(c21)CCO3` [Ramelteon], the relative cell viability is, setting by setting: under setting [1], 104; under setting [2], 116; under setting [3], 110; under setting [4], 111; under setting [5], 105; under setting [6], 108. In addition, the relative cell viability by setting is: under setting [7], 118; under setting [8], 107.
Consider `CNC(=O)c1cc(Oc2ccc(NC(=O)Nc3ccc(Cl)c(C(F)(F)F)c3)c(F)c2)ccn1` [Regorafenib], for which the relative cell viability by setting is: under setting [1], 107; under setting [2], 113; under setting [3], 109; under setting [4], 114; under setting [5], 110; under setting [6], 110. Besides, the relative cell viability is, setting by setting: under setting [7], 114; under setting [8], 134.
Regarding `CN(C)CCCN1c2ccccc2Sc2ccc(C(F)(F)F)cc21` [Triflupromazine HCl], the relative cell viability amounted to 98.8 under setting [1]; 105 under setting [2]; 102 under setting [3]; 106 under setting [4]; 102 under setting [5]; 99.3 under setting [6]. Besides, the relative cell viability runs as follows: under setting [7], 101; under setting [8], 106.
Turning to `CCOC(=O)C1=C(COCCN)NC(C)=C(C(=O)OC)C1c1ccccc1Cl` (stereo unspecified) [Amlodipine besylate], the relative cell viability reads like this: under setting [1], 88; under setting [2], 102; under setting [3], 102; under setting [4], 105; under setting [5], 103; under setting [6], 105. Besides, the relative cell viability runs as follows: under setting [7], 106; under setting [8], 102.
With `Cc1ccc(NC(=O)c2ccc(CN3CCN(C)CC3)cc2)cc1Nc1nccc(-c2cccnc2)n1` [Imatinib Mesylate], the relative cell viability runs as follows: under setting [1], 121; under setting [2], 117; under setting [3], 136; under setting [4], 111; under setting [5], 122; under setting [6], 146. The relative cell viability was 156 under setting [7] and 117 under setting [8].
As for `COCCc1ccc(OCC(O)CNC(C)C)cc1` (stereo unspecified) [Metoprolol tartrate], the relative cell viability amounted to 101 under setting [1]; 98 under setting [2]; 105 under setting [3]; 111 under setting [4]; 77.9 under setting [5]; 103 under setting [6]. The compound also gave a relative cell viability under setting [7] of 103 and a relative cell viability under setting [8] of 111.
Consider `CN[C@H](CC(C)C)C(=O)N[C@H]1C(=O)N[C@@H](CC(N)=O)C(=O)N[C@H]2C(=O)N[C@H]3C(=O)N[C@H](C(=O)N[C@H](C(=O)O)c4cc(O)cc(O)c4-c4cc3ccc4O)[C@H](O)c3ccc(c(Cl)c3)Oc3cc2cc(c3O[C@@H]2O[C@H](CO)[C@@H](O)[C@H](O)[C@H]2O[C@H]2C[C@](C)(N)[C@H](O)[C@H](C)O2)Oc2ccc(cc2Cl)[C@H]1O` [Vancomycin HCl], for which the relative cell viability was found to be 105 under setting [1]; 92.7 under setting [2]; 105 under setting [3]; 114 under setting [4]; 106 under setting [5]; 99.4 under setting [6]. The same compound had a relative cell viability under setting [7] of 106 and a relative cell viability under setting [8] of 113.
Regarding `O=c1[nH]c(=O)n(C2CCCO2)cc1F` (stereo unspecified) [Ftorafur], the relative cell viability runs as follows: under setting [1], 101; under setting [2], 103; under setting [3], 104; under setting [4], 96.9; under setting [5], 100; under setting [6], 101. Also, the relative cell viability came out at 114 under setting [7] and 89.2 under setting [8].
On to `CC1=NN(c2ccccc2)C(=O)C1` [Edaravone], for which the relative cell viability under setting [1] is 101; the relative cell viability under setting [2] came to 97.7; the relative cell viability under setting [3] came to 95.2; the relative cell viability under setting [4] is 108; the relative cell viability under setting [5] came out at 95.7; the relative cell viability under setting [6] came to 95.9. The relative cell viability under setting [7] came to 98.9 and the relative cell viability under setting [8] was determined as 103.
Regarding `Cc1nc2n(c(=O)c1CCN1CCC(c3noc4cc(F)ccc34)CC1)CCCC2` [Risperidone], the relative cell viability under setting [1] was determined as 104; the relative cell viability under setting [2] stood at 109; the relative cell viability under setting [3] stood at 106; the relative cell viability under setting [4] was 113; the relative cell viability under setting [5] is 104; the relative cell viability under setting [6] was found to be 109. Besides, the relative cell viability runs as follows: under setting [7], 104; under setting [8], 114.
Regarding `CC(C)C[C@H](NC(=O)[C@H](Cc1ccccc1)NC(=O)c1cnccn1)B(O)O` [Bortezomib], the relative cell viability is, setting by setting: under setting [1], 10.4; under setting [2], 10; under setting [3], 8.52; under setting [4], 4.58; under setting [5], 12.9; under setting [6], 10.5. For the same compound, the relative cell viability came to 6.82 under setting [7] and 4.44 under setting [8].
Turning to `c1ccc2c(CC3=NCCN3)cccc2c1` [Naphazoline hydrochloride], the relative cell viability came out at 97.8 under setting [1]; 111 under setting [2]; 106 under setting [3]; 109 under setting [4]; 98.8 under setting [5]; 102 under setting [6]. The relative cell viability by setting is: under setting [7], 106; under setting [8], 102.
`CN(Cc1ccc(C(C)(C)C)cc1)Cc1cccc2ccccc12` [Butenafine HCl]: the relative cell viability came to 98.1 under setting [1]; 104 under setting [2]; 106 under setting [3]; 109 under setting [4]; 104 under setting [5]; 100 under setting [6]. Besides, the relative cell viability reads like this: under setting [7], 106; under setting [8], 110.
